Experimental data: PubChem BioAssay (NCATS)
Inconclusive results are not listed. Where a call stands in place of a potency, no number is given. Unmarked numbers belong to inactive results. Activity calls are given as the source filed them. Calls follow the shape of the dose curve; as a rule, active = well fitted inhibition curve with a large enough effect; inconclusive = small, poorly fitted or top-dose-only effect; inactive = flat fitted curve, though single readings scatter.

assay: P-glycoprotein substrates identified in KB-8-5-11 adenocarcinoma cell line, qHTS therapeutic library screen (AID 1346987); conditions: KB-8-5-11 (P-gp overexpressing) viability, CellTiter-Glo, 72 h; series mostly up to 44.5 µM; also: nearly all actives have a fitted effect of over 65% in size
Procedure, shortened: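 KB-8-5-11, a colchicine-selected P-gp-overexpressing KB-3-1 subline, was grown without colchicine for the assay. Cells were seeded at 500 cells/well, dosed in concentration-response and incubated 72 h at 37 degree C, 5% CO2. Viability was read by CellTiter-Glo luminescence.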

Row | Compound | Potency | activity change, negative = cytotoxicity
1 | CC(=O)O[C@@H]1C[C@@]23C[C@@]24CC[C@H](OC2OC[C@@H](O)[C@H](O)[C@H]2O)C(C)(C)[C@@H]4CC[C@H]3[C@]2(C)CC3OC4(C[C@@H](C)C3[C@@]12C)OCC1(C)OC14 (stereo partly drawn) | inactive | –
2 | COc1ccccc1CC(C(=O)O)N(C)C(=O)c1ccccc1 (stereo not drawn) | inactive | –
3 | CC1CCC2(C(=O)OC3OC(COC4OC(CO)C(O)C(O)C4O)C(O)C(O)C3O)CCC3(C)C(=CCC4C5(C)CCC(O)C(C)(C(=O)O)C5CCC43C)C2C1(C)O (stereo not drawn) | – | 1.52% [at 9.29 µM]
4 | COC1=Cc2c(nc3n(c2=O)C(C)C(=O)NC3(O)C(C)C)OC=C1 (stereo not drawn) | inactive | –
5 | CCC(=O)OCC(=O)[C@@]1(OC(=O)CC)[C@H](C)C[C@H]2[C@H]3[C@H]([C@@H](O)C[C@@]21C)[C@@]1(C)C=CC(=O)C=C1C[C@H]3Cl | inactive | –
6 | CC(CO[C@@H]1O[C@H](COC(=O)/C=C/c2ccc(O)c(O)c2)[C@@H](O)[C@H](O)[C@H]1O)C1(O)COC(=O)C1 (stereo partly drawn) | inactive | –
7 | COc1cc(C2Oc3c(OC)cc(/C=C/C(=O)OC[C@H]4O[C@@H](OC(C)(C)C(=O)O)[C@H](O)[C@@H](O)[C@@H]4O)cc3C2CO)ccc1O (stereo partly drawn) | inactive | –
8 | C[C@@H]1O[C@@H](O[C@H]2[C@H](O[C@H]3[C@H](O[C@H]4CC[C@@]5(C=O)C(CC[C@]6(C)C5CC=C5C7CC(C)(C)C[C@@H](O)[C@]7(C)CC[C@]56C)C4(C)C)O[C@H](C(=O)O)[C@@H](O)[C@@H]3O)OC[C@@H](O)[C@@H]2O)[C@H](O)[C@H](O)[C@H]1O (stereo partly drawn) | – | 5.8% [at 9.29 µM]
